In PubChem BioAssay:
Calls of active or inactive are those of the source.

Tests used:
[1] = tested on: Plasmodium falciparum Sir2 (PF13_0152, Sir2A); assay: pfSir2 binders on small-molecule microarrays, primary screen, biochemical, small-molecule microarray, 635 nm fluorescence (AID 1098); conditions: small-molecule microarray binding, fluorescence 635 nm; higher = more signal;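 also: score merges spot fluorescence intensity with its signal-to-noise ratio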
[2] = small-molecule microarray binders of probe aDKK1, primary screen, biochemical, biotinylated probe, 635/667 nm fluorescence (AID 1099); conditions: higher = more signal;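 also: score merges 667nm spot fluorescence with signal to noise across triplicate slides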
[3] = small-molecule microarray binders of probe aCHRDL2, primary screen, biochemical, biotinylated probe, 635/667 nm fluorescence (AID 1100); conditions: higher = more signal
[4] = splicing luciferase reporter signal modulators, primary screen, spliceosome inhibition project, cell-based, HEK293, splice +/- reporter (AID 1101); conditions: luminescence, 24 h, higher = more signal, called active from +8 up or from −8 down;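 also: HEK293 cells carrying a splicing-competent luciferase reporter gene; test concentration not given here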
[5] = biological target: Fibroblast growth factor 10 (Homo sapiens) (UniProt O15520); assay: FGF10 binders on small-molecule microarrays, primary screen, biochemical, small-molecule microarray, 635 nm fluorescence (AID 1102); conditions: FGF10 binding, fluorescence 635 nm, higher = more signal
[6] = tested on: glycogen synthase kinase-3 (GSK3A per assay name; protocol says GSK3B); assay: GSK3 binders on small-molecule microarrays, primary screen, biochemical, small-molecule microarray, 635 nm fluorescence, GSK3A (AID 1103); conditions: small-molecule microarray binding, fluorescence 635 nm; higher = more signal; also: the record names both GSK3A and GSK3B
[7] = biological target: Epidermal growth factor receptor (Homo sapiens) (UniProt P00533); assay: EGFR binders on small-molecule microarrays, primary screen, biochemical, small-molecule microarray, 635 nm fluorescence (AID 1104); conditions: EGFR binding, higher = more signal;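 also: score merges 667 nm emission intensity with spot signal to noise over triplicate slides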
[8] = biological target: Follistatin-related protein 3 (Homo sapiens) (UniProt O95633); assay: FSTL3 binders on small-molecule microarrays, primary screen, biochemical, small-molecule microarray, 635 nm fluorescence (AID 1105); conditions: FSTL3 binding, higher = more signal;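 also: score merges emission near 667 nm and signal to noise per printed spot across three slides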
[9] = biological target: Dickkopf-related protein 1 (Homo sapiens) (UniProt O94907); assay: DKK1 binders on small-molecule microarrays, primary screen, biochemical, small-molecule microarray, 635 nm fluorescence scan (AID 1106); conditions: DKK1 binding, higher = more signal;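 also: score merges emission near 667 nm with signal to noise over three replicate slides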
[10] = tested on: Inhibin beta A chain (activin A); assay: INHBA (activin A) binders on microarrays, primary screen, biochemical, small-molecule microarray, 635 nm fluorescence scan (AID 1107); conditions: small-molecule microarray binding, higher = more signal;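 also: mouse activin A protein probed at 4.33 µg/mL on printed slides; score merges bound-protein fluorescence near 667 nm with spot signal-to-noise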
[11] = tested on: Human papillomavirus type 1a protein E7 (residues 44-93); assay: HPV1a E7 fragment binders on microarrays, primary screen, biochemical, small-molecule microarray, residues 44-93, 635 nm fluorescence (AID 1108); conditions: small-molecule microarray binding, fluorescence 635 nm; higher = more signal;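 also: E7 fragment applied at 1 µg/mL in TBST for 1 h at 4 C; score combines spot fluorescence with its signal to noise ratio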
[12] = modulators of HCV replicon luciferase signal, primary screen, HCV replication inhibitor project, Huh7 cells, luciferase reporter (AID 1109); conditions: 48 h, higher = more signal;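 also: huh7 hepatoma cells harbouring a luciferase neomycin HCV replicon reporter; luciferase luminescence as measure of HCV replicon replication; test concentration not given here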
[13] = biological target: Left-right determination factor 2 (Homo sapiens) (UniProt O00292); assay: LEFTY2 binders on small-molecule microarrays, primary screen, biochemical, small-molecule microarray, 635 nm fluorescence scan (AID 1110); conditions: LEFTY2 binding, higher = more signal
[14] = biological target: Calmodulin-1 (Homo sapiens) (UniProt P0DP23); assay: CALM1 binders on microarrays, EGTA buffer, profiling panel, biochemical, small-molecule microarray, Cy5-labelled CALM1 (AID 1111); conditions: Cy5-CALM1 binding fluorescence, higher = more signal;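 also: labelled calmodulin applied in Tris saline Tween buffer holding calcium plus EGTA and DTT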
[15] = biological target: Calmodulin-1 (Homo sapiens) (UniProt P0DP23); assay: calcium-bound CALM1 binders on microarrays, profiling panel, artefact control for SMM control-protein annotation, biochemical, small-molecule microarray, Cy5-labelled CALM1, plus calcium (AID 1112); conditions: Cy5-CALM1 binding fluorescence, higher = more signal;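 also: score merges spot fluorescence with signal to noise from triplicate slides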
[16] = small-molecule microarray binders of probe aWnt5a, primary screen, biochemical, biotinylated probe, 635/667 nm fluorescence (AID 1113); conditions: higher = more signal;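 also: score merges 667 nm fluorescence intensity with signal-to-noise per printed feature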
[17] = small-molecule microarray binders of probe aShh, primary screen, biochemical, biotinylated probe, 635/667 nm fluorescence (AID 1114); conditions: higher = more signal;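 also: probe is biotin-labelled aShh protein from a stem cell growth factor screen; measures binding of labelled protein to compounds printed on the slide; score merges feature fluorescence at 667 nm with signal-to-noise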
[18] = small-molecule microarray binders of probe aNog, primary screen, biochemical, biotinylated probe, 635/667 nm fluorescence (AID 1115); conditions: higher = more signal;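 also: probe is biotinylated aNog protein used at 0.15 µg/mL for 1 h at 4 C; z-score combines 667 nm fluorescence of each spot with its signal to noise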
[19] = biological target: Torsin-1A-interacting protein 1 (Homo sapiens) (UniProt Q5JTV8); assay: LAP1 binders from COS7 cell lysate, primary screen, small-molecule microarray, 635/667 nm fluorescence (AID 1116); conditions: COS7-hLAP1 lysate binding, 635 nm fluorescence, higher = more signal
[20] = biological target: Alpha-bungarotoxin (Bungarus multicinctus) (UniProt P60615); assay: alpha-bungarotoxin binders on microarray, profiling panel, artefact control for SMM control protein annotation, biochemical, small-molecule microarray, Alexa647 label, 635/667 nm fluorescence (AID 1117); conditions: alpha-BTX-A647 binding fluorescence, higher = more signal
Alpha-bungarotoxin (Bungarus multicinctus), sequence (P60615 whole entry, looked up): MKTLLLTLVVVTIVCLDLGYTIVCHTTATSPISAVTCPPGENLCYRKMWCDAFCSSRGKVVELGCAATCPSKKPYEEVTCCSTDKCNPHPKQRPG

Dickkopf-related protein 1 (Homo sapiens), sequence (O94907 whole entry, looked up): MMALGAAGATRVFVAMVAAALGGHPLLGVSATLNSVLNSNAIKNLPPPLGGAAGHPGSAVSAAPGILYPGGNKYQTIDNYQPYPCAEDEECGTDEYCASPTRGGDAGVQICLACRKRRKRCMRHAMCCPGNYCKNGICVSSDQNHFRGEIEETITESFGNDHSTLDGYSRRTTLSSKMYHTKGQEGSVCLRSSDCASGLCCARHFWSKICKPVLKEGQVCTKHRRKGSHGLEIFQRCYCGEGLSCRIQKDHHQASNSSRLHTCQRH
Fibroblast growth factor 10 (Homo sapiens), sequence (O15520 whole entry, looked up): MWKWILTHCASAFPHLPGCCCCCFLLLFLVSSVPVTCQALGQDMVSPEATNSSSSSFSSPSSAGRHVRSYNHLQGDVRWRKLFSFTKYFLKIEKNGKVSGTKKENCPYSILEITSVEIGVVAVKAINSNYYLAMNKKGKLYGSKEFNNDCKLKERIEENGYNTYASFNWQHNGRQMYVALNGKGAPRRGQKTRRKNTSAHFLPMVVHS
Epidermal growth factor receptor (Homo sapiens), sequence (P00533 whole entry, looked up): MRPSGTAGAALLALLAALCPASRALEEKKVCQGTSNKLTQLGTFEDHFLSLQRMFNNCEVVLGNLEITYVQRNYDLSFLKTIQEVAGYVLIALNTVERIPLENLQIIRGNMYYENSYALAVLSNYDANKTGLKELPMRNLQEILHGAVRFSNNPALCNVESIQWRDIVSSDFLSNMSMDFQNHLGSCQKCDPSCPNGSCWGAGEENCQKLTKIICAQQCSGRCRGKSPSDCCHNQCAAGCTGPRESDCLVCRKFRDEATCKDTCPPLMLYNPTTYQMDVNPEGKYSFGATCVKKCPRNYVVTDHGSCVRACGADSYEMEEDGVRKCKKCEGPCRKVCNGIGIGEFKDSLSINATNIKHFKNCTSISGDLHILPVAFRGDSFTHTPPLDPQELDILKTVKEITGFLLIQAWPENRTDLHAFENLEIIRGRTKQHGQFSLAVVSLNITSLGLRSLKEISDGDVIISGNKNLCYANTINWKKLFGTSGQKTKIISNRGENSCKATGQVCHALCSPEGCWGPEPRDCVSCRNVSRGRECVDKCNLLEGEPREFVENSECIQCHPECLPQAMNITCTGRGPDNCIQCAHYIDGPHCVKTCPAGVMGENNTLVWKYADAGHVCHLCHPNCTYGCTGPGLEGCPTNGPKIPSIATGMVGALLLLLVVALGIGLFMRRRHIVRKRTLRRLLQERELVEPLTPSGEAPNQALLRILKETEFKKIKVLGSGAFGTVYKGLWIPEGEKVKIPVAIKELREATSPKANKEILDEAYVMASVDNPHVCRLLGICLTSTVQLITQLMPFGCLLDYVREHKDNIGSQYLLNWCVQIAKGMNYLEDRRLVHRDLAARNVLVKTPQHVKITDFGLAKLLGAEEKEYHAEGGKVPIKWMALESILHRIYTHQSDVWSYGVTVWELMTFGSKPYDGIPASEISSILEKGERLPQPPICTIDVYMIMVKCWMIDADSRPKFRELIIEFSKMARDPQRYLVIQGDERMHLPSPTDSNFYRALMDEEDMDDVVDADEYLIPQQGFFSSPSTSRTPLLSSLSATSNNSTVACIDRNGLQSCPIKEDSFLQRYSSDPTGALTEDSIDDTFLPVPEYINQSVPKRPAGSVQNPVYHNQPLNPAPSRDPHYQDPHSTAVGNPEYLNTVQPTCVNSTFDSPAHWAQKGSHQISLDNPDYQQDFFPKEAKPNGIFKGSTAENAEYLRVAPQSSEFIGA
Torsin-1A-interacting protein 1 (Homo sapiens), sequence (Q5JTV8 whole entry, looked up): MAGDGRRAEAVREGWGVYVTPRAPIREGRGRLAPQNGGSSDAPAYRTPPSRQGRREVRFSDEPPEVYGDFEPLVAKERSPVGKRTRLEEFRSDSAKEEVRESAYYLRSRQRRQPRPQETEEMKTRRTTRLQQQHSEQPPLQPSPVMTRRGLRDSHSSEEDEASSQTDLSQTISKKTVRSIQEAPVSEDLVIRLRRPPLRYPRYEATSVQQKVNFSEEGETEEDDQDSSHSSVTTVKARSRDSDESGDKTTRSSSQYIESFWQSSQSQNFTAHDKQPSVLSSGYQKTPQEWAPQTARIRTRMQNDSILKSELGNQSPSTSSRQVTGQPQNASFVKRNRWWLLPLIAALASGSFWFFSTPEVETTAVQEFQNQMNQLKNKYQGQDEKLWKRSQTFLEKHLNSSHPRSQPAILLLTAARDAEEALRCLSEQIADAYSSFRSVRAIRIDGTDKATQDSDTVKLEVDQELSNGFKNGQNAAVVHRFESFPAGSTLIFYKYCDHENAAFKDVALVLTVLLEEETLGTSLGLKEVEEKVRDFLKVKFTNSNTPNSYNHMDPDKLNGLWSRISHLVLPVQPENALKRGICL
Follistatin-related protein 3 (Homo sapiens), sequence (O95633 whole entry, looked up): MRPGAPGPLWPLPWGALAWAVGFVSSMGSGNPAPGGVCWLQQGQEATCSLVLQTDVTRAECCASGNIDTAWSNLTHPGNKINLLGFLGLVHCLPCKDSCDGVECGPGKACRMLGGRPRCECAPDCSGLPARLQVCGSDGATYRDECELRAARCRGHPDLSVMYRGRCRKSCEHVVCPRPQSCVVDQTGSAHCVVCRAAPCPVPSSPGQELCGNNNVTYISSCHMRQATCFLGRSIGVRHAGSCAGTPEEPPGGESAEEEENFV
Left-right determination factor 2 (Homo sapiens), sequence (O00292 whole entry, looked up): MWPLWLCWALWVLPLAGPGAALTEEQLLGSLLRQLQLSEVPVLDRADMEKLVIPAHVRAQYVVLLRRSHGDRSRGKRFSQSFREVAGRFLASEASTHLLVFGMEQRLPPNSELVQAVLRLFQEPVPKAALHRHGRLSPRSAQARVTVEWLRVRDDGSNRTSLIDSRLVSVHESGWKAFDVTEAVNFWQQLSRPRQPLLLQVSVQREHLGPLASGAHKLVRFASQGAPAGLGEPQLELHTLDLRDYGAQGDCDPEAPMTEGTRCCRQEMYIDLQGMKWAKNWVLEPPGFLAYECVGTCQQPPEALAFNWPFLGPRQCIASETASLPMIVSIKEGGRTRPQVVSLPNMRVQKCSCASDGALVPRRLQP

Structure (SMILES)	composite z-score [1]	composite z-score [2]	composite z-score [3]	z-score [4]	composite z-score [5]	composite z-score [6]	composite z-score [7]	composite z-score [8]	composite z-score [9]	composite z-score [10]	composite z-score [11]	z-score [12]	composite z-score [13]	composite z-score [14]	composite z-score [15]	composite z-score [16]	composite z-score [17]	composite z-score [18]	composite z-score [19]	composite z-score [20]
COC(=O)[C@@]1(Cc2ccc(OC)cc2)[C@H]2c3cc(C(=O)N4CCCC4)n(Cc4cc(C)n(C)n4)c3C[C@H]2CN1C(=O)c1ccccc1	1.74	1.26	1.17	0.317 (inactive)	1.32	0.666	-0.158	0.0098	-0.712	0.104	0.712	-1.38	0.78	1.46	0.81	0.23	0.4	0.352	1.21	0.769
Cc1ccc(C(C)CC(O)C2C=CC3C(=O)N(c4ccccc4)C(=O)C3N2Nc2ccc(C#N)cc2)o1 (stereo not given)	0.966	0.846	0.539	3.02 (inactive)	1.12	1.08	0.202	0.913	-0.0435	0.607	1.42	0.0453	0.168	1.48	0.314	-0.0044	0.138	0.526	1.16	1.17
COCCOC(=O)N1C(=O)[C@@]2(c3cc(C#CCNC(N)=O)ccc31)[C@H](c1ccc(OCCO)cc1)N1[C@H](c3ccccc3)[C@H](c3ccccc3)OC(=O)[C@H]1[C@@H]2C(=O)NC[C@H](O)c1ccccc1	1.4	0.26	0.788	0.38 (inactive)	0.945	0.469	0.711	1.29	0.583	1.43	1.26	-0.711	0.799	1.22	0.226	-0.0792	-0.138	1.21	0.878	1.61
COc1cc2c(cc1O)C(c1cccs1)N(Cc1sc3ccccc3c1Cl)CC2 (stereo not given)	1.33	0.525	0.179	-0.861 (inactive)	1.46	1.36	0.495	1.41	0.726	0.816	1.48	-1.7	0.659	1.66	0.334	-0.0345	0.199	0.593	1.33	1.87
CN(C)CCCCCCNC(=O)[C@@H]1C[C@@H]2C(=O)N[C@@H](CCCCN)C(=O)N2[C@@H]1c1ccc(O)cc1	2.07	3	1.81	-2.28 (inactive)	1.58	1.46	1.68	1.64	2.29	1.56	1.53	0.805	1.62	2.11	0.347	1.28	2.47	1.96	4.63	3.03
O=C1C2C=CC(C(O)C=Cc3ccc([N+](=O)[O-])cc3)N(Nc3ccccc3)C2C(=O)N1c1ccccc1 (stereo not given)	1.37	-0.0814	0.689	0.649 (inactive)	1.07	1.16	0.244	1.31	0.419	1.06	1.36	-0.486	0.0857	1.37	-0.0507	0.0037	-0.0866	-0.397	0.568	0.742
COCCOC(=O)N1C(=O)[C@@]2(c3cc(C#CC4=CCCCC4)ccc31)[C@H](c1ccc(O)cc1)N1[C@H](c3ccccc3)[C@H](c3ccccc3)OC(=O)[C@H]1[C@@H]2C(=O)NC[C@H](O)c1ccccc1	0.535	0.0353	0.129	-0.586 (inactive)	1.12	0.348	0.462	1.17	0.557	0.528	1.39	-1.66	0.623	0.713	0.135	0.0324	0.296	-0.614	1.39	0.791
COCCOC(=O)N1C(=O)[C@@]2(c3ccccc31)[C@H](c1ccc(OCCO)cc1)N1[C@H](c3ccccc3)[C@H](c3ccccc3)OC(=O)[C@H]1[C@@H]2C(=O)N1CCCCCCC1	2.35	3.24	1.9	-1.59 (inactive)	1.76	1.46	2.03	1.76	2.62	1.89	1.52	-1.56	1.83	3.21	1.79	1.61	3.26	3.73	5.85	5.03
C=CCN1C(=O)[C@]2(O[C@H](CCO)[C@@H]([Si](C)(C)c3ccc(OC)cc3)[C@@H]2C)c2cc(N3C(=O)COc4ccccc43)ccc21	0.529	-0.113	0.33	-3.03 (inactive)	0.74	0.195	0.0364	0.4	-0.207	0.378	1.32	-5.2	0.181	0.966	0.325	-0.0134	-0.0858	0.0599	-0.0988	0.429
O=C1O[C@H](c2ccccc2)[C@H](c2ccccc2)N2[C@H]1[C@@H](C(=O)O)[C@]1(C(=O)Nc3ccc(C#CC4(O)CCCCCC4)cc31)[C@H]2c1ccc(O)cc1	0.502	-0.2	0.14	-0.574 (inactive)	0.0884	-0.103	0.161	-0.544	-0.297	0.138	0.628	-0.772	-0.114	0.277	0.431	-0.124	0.0611	-0.291	-0.0781	-0.0118
C[C@@H]1ON(c2ccc(I)cc2)[C@H](c2ccc(OC(=O)OC(C)(C)C)cc2)[C@H]1C(=O)N1C(=O)OC[C@H]1Cc1ccccc1	0.718	-0.14	-0.345	-1.78 (inactive)	0.367	1.07	0.458	0.872	0.567	0.0676	1.15	-1.12	0.628	0.501	-0.502	-0.241	-0.0431	-0.321	0.362	0.943
CO[C@H]1O[C@H](CO)[C@@H](OC(=O)CCc2ccccc2)[C@H](OC(=O)c2cc3ccccc3[nH]2)[C@H]1OC(=O)c1cc2ccccc2[nH]1	0.757	-0.118	-0.0052	-0.766 (inactive)	1.27	0.828	0.543	0.847	0.777	-0.108	1.34	-3.2	0.817	1.65	0.193	0.055	-0.138	0.248	1.21	0.889
COC(=O)[C@@]1(Cc2ccccc2)[C@H]2c3cc(C(=O)N(C)C)n(CCn4cc([N+](=O)[O-])nc4C)c3C[C@H]2CN1C(=O)c1ccccc1	1.72	-0.262	0.436	-0.106 (inactive)	0.937	0.793	0.355	0.444	0.0356	0.581	1.15	-0.347	0.0356	0.437	0.361	0.0162	0.0952	0.576	2.83	0.413
CC(=O)N1CC(C(O)C2C=CC3C(=O)NC(=O)C3N2Nc2ccc(Cl)cc2Cl)c2ccccc21 (stereo not given)	0.669	1.95	1.07	0.622 (inactive)	0.693	-0.28	-0.105	0.797	0.0106	1.19	0.759	-0.819	-0.138	1.18	0.789	0.0437	0.806	1.5	0.033	0.869
C=CCC(OC(C)=O)[C@@H]1[C@@H](N(Cc2cccc3ccccc23)C(=O)c2ccc(-c3ccccc3)cc2)c2cc(OCCCO)ccc2N1C(=O)c1ccc(-c2ccccc2)cc1 (stereo not given in full)	0.122	0.508	0.75	-0.698 (inactive)	-0.221	-0.0259	-0.151	0.143	-0.242	0.967	0.635	-0.681	0.385	0.603	1.16	-0.0819	0.0899	0.355	0.35	0.439
